Source: ChEMBL document CHEMBL3988442, “University of Dundee, Small-Polar-MMV Screening Library” (2021)

Legend:
[1] = molecular target: T1, Aspartate--tRNA(Asp/Asn) ligase (Mycobacterium tuberculosis (strain ATCC 25618 / H37Rv)) (UniProt P9WFW3); assay: Assay for Asp RNA synthetase-1 from Mycobacterium tuberculosis; assay type: functional; set-up: scale not given: direction of the effect not stated beside the values; conditions: 30 µM; also: in the data most compounds retested in dose-response had high values
T1 sequence (whole entry): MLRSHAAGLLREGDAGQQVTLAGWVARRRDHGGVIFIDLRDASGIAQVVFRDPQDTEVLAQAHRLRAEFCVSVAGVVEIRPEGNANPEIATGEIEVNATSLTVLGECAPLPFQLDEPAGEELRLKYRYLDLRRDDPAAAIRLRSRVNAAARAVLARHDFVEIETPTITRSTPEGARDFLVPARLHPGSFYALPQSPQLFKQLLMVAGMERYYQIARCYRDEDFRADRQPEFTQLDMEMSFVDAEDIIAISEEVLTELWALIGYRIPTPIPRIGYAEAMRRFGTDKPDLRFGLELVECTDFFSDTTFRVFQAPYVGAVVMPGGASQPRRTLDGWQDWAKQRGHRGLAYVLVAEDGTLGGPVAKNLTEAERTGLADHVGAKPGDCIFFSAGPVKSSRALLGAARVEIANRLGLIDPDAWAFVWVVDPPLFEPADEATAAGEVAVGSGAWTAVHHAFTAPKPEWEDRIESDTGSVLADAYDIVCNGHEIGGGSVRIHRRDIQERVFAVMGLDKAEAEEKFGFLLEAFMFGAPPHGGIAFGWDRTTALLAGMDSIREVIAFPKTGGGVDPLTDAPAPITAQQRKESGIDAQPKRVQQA

[2] = molecular target: Shiga toxin 2 (Escherichia coli O157:H7) (UniProt P09385+P09386); assay: E. coli 0.157:H7 Shiga Toxin SOP - stx2 screening assay; assay type: functional; set-up: scale not given: direction of the effect not stated beside the values; conditions: 30 µM

Row | SMILES | Percent Effect [1] | Percent Effect [2]
1 | CN(C)c1nccc(N2CCO[C@H]3CN(CC4CCOCC4)C[C@H]32)n1 | -1.41% | -89.3%
2 | Cc1nc(CN(C)C2CCN(CC(=O)N3CCOCC3)C2)no1 (stereo unspecified) | 5.36% | 11.2%
3 | Cc1cc(C)c(CNC(=O)N2CCCC2c2cccn2C)c(=O)[nH]1 (stereo unspecified) | -3.71% | -31.2%
4 | COc1cc(CCC(C)O)c(OC)c2c1OCO2 (stereo unspecified) | -0.435% | -10.2%
5 | Cc1ccc(=O)n(CC2(O)CCN(Cc3cnc(C)nc3)CC2)n1 | 1.71% | 5.87%
6 | CN1C(=O)C[C@@H]2[C@@H]1CCN2C(=O)c1ccc[nH]1 | -4.63% | -6.89%
7 | O=C(Nc1ccc(N2CCCC2)nc1)N1CCc2ccccc2C1 | 2.91% | -147%
8 | N#Cc1ccnc(N2CCN(C(=O)NC3CCS(=O)(=O)C3)CC2)c1 (stereo unspecified) | -2.74% | 8.29%
9 | CCN(CC1CCOC1)C(=O)Nc1ccc(OC)nc1 (stereo unspecified) | 4.72% | -156%
10 | CS(=O)(=O)N1Cc2ccccc2C2(CCN(C(=O)c3ccno3)CC2)C1 | 1.46% | -6.76%
11 | CCc1n[nH]c(C2CN(C(=O)c3ncoc3C(C)C)CCO2)n1 (stereo unspecified) | 2.8% | -12.1%
12 | N#Cc1ccc(OCCNc2cccc(C(=O)N3CCOCC3)c2)cc1 | 1.46% | -43.4%
13 | Cc1nc(CN2CCCN(CCOc3cccc(C#N)c3)CC2)no1 | 5.09% | 19.3%
14 | Cn1cc(C(=O)N2CCCC(n3cccn3)C2)c2ccccc21 (stereo unspecified) | -0.132% | -6.71%
15 | COc1ncc(C2CC(=O)NCc3nc4ccccn4c32)cn1 (stereo unspecified) | -1.4% | 15%
16 | CC(=O)NC1CCCN(C(=O)NCc2cccnc2-n2cccn2)C1 (stereo unspecified) | -3.6% | -14.7%
17 | Cc1nc(CN2CCOC(c3nc(C(C)C)n[nH]3)C2)oc1C (stereo unspecified) | 0.999% | -9.33%
18 | Cc1cc(CC(=O)N2CCCC2c2nc(C(C)C)no2)on1 (stereo unspecified) | -3.79% | 8.6%
